Screening data (PubChem BioAssay)
This is a sample that favours compounds with a hit; in the whole collection about 0.37% have one here.
Rab2 wt GTP – modulators of GTP binding to Rab2A wildtype, primary screen, biochemical, dog, bead-based flow cytometry, multiplex. GTP binding activity, % at 10 µM. hit rate 0.19% among 190,000. AID 760, 2007. GST-Rab2 wt beads, Bodipy-GTP binding;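 active means GTP binding activity at least 20 points away from 100%, either lowered or raised; inconclusive means signal likely due to the compound's own green fluorescence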
Rac1 act GTP bind – GTP binding modulators of activated mutant Rac1, primary screen, biochemical, bead-based flow cytometry, multiplex, fluorescent GTP; Ras-related C3 botulinum toxin substrate 1 (Homo sapiens), P63000; GST-Rac1 activated beads; actives lie on both sides; 100% means binding = to untreated wells; percent activity (GTP binding), % at 10 µM; hit rate 0.11% among 190,000; AID 764, 2007;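 active means GTP binding at least 20 percentage points away from the 100% baseline, in either direction, so actives lie on both sides; inconclusive means Compound likely fluorescent itself, or too few beads counted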
Cdc42 wt GTP – modulators of GTP binding to wildtype Cdc42, primary screen, biochemical, multiplex bead flow cytometry, Bodipy-GTP; hit rate 0.2% among 190,000; GST-Cdc42 beads; actives lie on both sides; percent activity (GTP binding), % at 10 µM; Cell division control protein 42 homolog (Homo sapiens), P60953;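 active means percent activity GTP binding at least 20 points away from the 100% baseline, either down as inhibitor or up as activator; inconclusive means compound flagged as likely green fluorescent from well-wide comparison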;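 further: median bead fluorescence of bound Bodipy-FL-GTP at 100 nM; below 100% means less GTP binding so inhibitor and above means activator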
Target sequence (P60953 whole entry, looked up): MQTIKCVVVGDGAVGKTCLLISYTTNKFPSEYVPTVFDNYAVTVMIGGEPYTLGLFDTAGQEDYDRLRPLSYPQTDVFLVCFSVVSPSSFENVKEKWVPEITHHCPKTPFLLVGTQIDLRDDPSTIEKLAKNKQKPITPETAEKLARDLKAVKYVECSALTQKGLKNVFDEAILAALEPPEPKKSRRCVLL
Rab7 wt GTP bind – modulators of GTP binding to Rab7, primary screen, biochemical, wildtype, multiplex bead flow cytometry; Rab7 GTPase wild type (dog), Bodipy-FL-GTP binding; GTP binding activity (percent of control), % at 10 µM; hit rate 0.055% among 190,000; GST-Rab7 beads, fluorescent GTP binding; actives lie on both sides; untreated = 100%, excess cold GTP = 0%;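 active means fluorescent GTP binding to Rab7 beads changed by at least 20 points from the 100% baseline, either direction, mostly lower; inconclusive means compound itself probably fluorescent, or too few beads counted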;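 further: median green fluorescence of bound Bodipy-FL-GTP per Rab7 bead population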
Rac1 wt GTP bind – wildtype Rac1 GTP binding modulators, primary screen, biochemical, GST-Rac1 beads, flow cytometry, multiplex. fluorescent GTP binding; actives lie on both sides; 0 = cold GTP competed, 100 = untreated. GTP binding activity (% of control), % at 10 µM. hit rate 0.27% among 190,000;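 active means GTP binding activity at least 20 points away from the 100% control level, either lower or higher; inconclusive means compound flagged as likely green fluorescent, judged across all proteins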
HRas wt GTP bind – modulators of GTP binding to HRas wildtype, primary screen, biochemical, bead-based flow cytometry, multiplex; GST-Ras wt beads, Bodipy-FL-GTP binding; actives lie on both sides; hit rate 0.14% among 190,000; GTP binding activity, % at 10 µM; AID 759, 2007;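 active means GTP binding activity at least 20% away from the 100% baseline, either lowered as inhibitor or raised as activator; inconclusive means flagged as likely green fluorescent, judged across all proteins in the well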
Target sequence (P01112 whole entry, looked up): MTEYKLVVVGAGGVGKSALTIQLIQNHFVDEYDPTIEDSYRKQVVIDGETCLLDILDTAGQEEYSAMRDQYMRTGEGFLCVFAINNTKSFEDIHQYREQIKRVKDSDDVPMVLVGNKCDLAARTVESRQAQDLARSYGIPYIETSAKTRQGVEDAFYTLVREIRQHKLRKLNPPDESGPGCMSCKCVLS
Large screens that a line does not name were inactive; [ ] = another dose, or the depositor's remark.

O=C(CSc1ccc2nnc(-c3cccc(F)c3)n2n1)N1CCCc2ccccc21	Rac1 wt GTP bind 79
CC(C)Cc1csc(NC(=O)c2ccccc2Cl)c1C(=O)O	Cdc42 wt GTP 78, Rac1 wt GTP bind 79
NC(=O)NOCc1ncc(C(F)(F)F)cc1Cl	Rac1 wt GTP bind 120[activator]
COc1ccccc1C(=O)N=Nc1c(O)[nH]c2ccc([N+](=O)[O-])cc12	Rab2 wt GTP 51, Rac1 act GTP bind 66, Cdc42 wt GTP 51, Rab7 wt GTP bind 66, Rac1 wt GTP bind 45, HRas wt GTP bind 53
COc1cccc2c(SCC(=O)N/N=C/c3ccc(O)cc3O)cc(C)nc12	Rab2 wt GTP 66, Cdc42 wt GTP 66, Rac1 wt GTP bind 66, HRas wt GTP bind 72
O=C(O)CCN1C(=O)/C(=C\c2ccc(-c3nc4ccccc4s3)o2)SC1=S	Rab2 wt GTP 66, Rac1 act GTP bind 71, Cdc42 wt GTP 69, Rab7 wt GTP bind 74, Rac1 wt GTP bind 67, HRas wt GTP bind 74
Cc1c(C(=O)N/N=C/c2ccc(O)c(Br)c2)sc(N)c1C#N	Rab2 wt GTP 79, Rac1 wt GTP bind 76
COc1ccc(N=C2NC(=O)/C(=C/c3ccc(O)c(OC)c3)S2)cc1	none
CC1CCCN(c2ccc3nc4ccccc4c(=O)n3n2)C1 (stereo unspecified)	Rac1 wt GTP bind 78.0
Cc1cc(-c2n[nH]c(=S)n2/N=C/c2ccc(Cl)c([N+](=O)[O-])c2)n[nH]1	none
Cc1cc(C)n2nc(C(=O)N3CCCC(CNS(=O)(=O)c4cccs4)C3)cc2n1 (stereo unspecified)	Rab2 wt GTP 33, Rac1 act GTP bind 31, Cdc42 wt GTP 34, Rab7 wt GTP bind 22, Rac1 wt GTP bind 28, HRas wt GTP bind 35
Cc1sc2nc3c4ccccc4c(NCc4ccco4)nn3c(=O)c2c1C	Rab2 wt GTP 74, Cdc42 wt GTP 75, HRas wt GTP bind 76
CC1c2nc3ccccc3n2C(CC(=O)NC2CC2)C(=O)N1Cc1ccccc1 (stereo unspecified)	none
Cn1cc(C(=O)N2CCc3ccccc3C2)c(=O)c2cc(S(=O)(=O)N3CCCCC3)ccc21	Rac1 wt GTP bind 121.0[activator]
COc1ccc(CNc2nc3ccccc3n2Cc2ccc(C)cc2)cc1OC	Rab2 wt GTP 123[activator], Rac1 act GTP bind 125[activator], Cdc42 wt GTP 131[activator], Rac1 wt GTP bind 142[activator], HRas wt GTP bind 121[activator]
COc1cccc(NC(=O)COC(=O)/C=C/c2ccc(Cl)cc2Cl)c1	Rab2 wt GTP 79, Cdc42 wt GTP 79, Rac1 wt GTP bind 77
Cn1c(/C=C(\C#N)C(N)=S)ccc1-c1ccc(Br)cc1	none
CCOC(=O)C1(Cc2ccc(OC)cc2)CCN(C(=O)c2cncs2)CC1	none
O=S1(=O)N=C(N(CCO)/N=C/C=C/c2ccccc2)c2ccccc21	Rab2 wt GTP 72, Cdc42 wt GTP 79, Rac1 wt GTP bind 61, HRas wt GTP bind 70
Cc1ccnc(NS(=O)(=O)c2ccc(NC(=O)CSc3nc(-c4ccccc4)cc(=O)[nH]3)cc2)n1	none
NC(=O)COC(=O)c1ccccc1OCc1ccccc1Cl	none
C/C(=C1/SC(=S)N(CCC(=O)O)C1=O)c1ccc(O)cc1	Rac1 act GTP bind 77
COc1ccc(S(=O)(=O)N2CCC(C(=O)Nc3ccc(F)cc3)CC2)c2cccnc12	none
O=C(CSc1ccc2nnc(-c3cccs3)n2n1)N1CCCC1	Rac1 wt GTP bind 73
O=C(O)CCCN1C(=O)/C(=C\c2ccco2)SC1=S	none
CCc1cc(C(=O)N2CCCC(CNS(=O)(=O)c3cccs3)C2)n(C)n1 (stereo unspecified)	none
CN(C(=O)Nc1ccc(Cl)cc1Cl)C1CCCC1	none
O=C(O)c1ccccc1COc1ccccc1Cl	none
COc1ccc(/C=N/NC(=O)CN(Cc2ccccc2)S(=O)(=O)c2ccc3c(c2)OCCO3)cc1	none
COc1cc(/C=N/NC(=O)c2sc(N)c(C#N)c2C)ccc1O	none
CCOC(=O)c1ccccc1NC(=O)Cn1c(-c2nonc2N)nc2ccccc21	none
CC(NC(=O)CSc1nc2ccc(N)cc2s1)c1ccccc1 (stereo unspecified)	none
CCNc1cc2n(c(=O)n1)CCc1cc(OC)c(OC)cc1-2	none
O=S1(=O)N=C(N(CCO)/N=C/c2ccncc2)c2ccccc21	Rab2 wt GTP 66, Rac1 act GTP bind 76, Cdc42 wt GTP 64, Rac1 wt GTP bind 56, HRas wt GTP bind 67
Cc1ccc(CS(=O)(=O)c2ccccc2-c2nnc(-c3ccc(Cl)cc3)o2)cc1	Rab7 wt GTP bind 77
COc1ccc([N+](=O)[O-])cc1NC(=O)Cc1ccc(Cl)cc1	none
CCCOc1ccc(C(CC(=O)O)NC(=O)c2sc3ccccc3c2Cl)cc1 (stereo unspecified)	Rab2 wt GTP 75, Rac1 act GTP bind 69, Cdc42 wt GTP 72, Rac1 wt GTP bind 76, HRas wt GTP bind 77
O=C(CSc1ccc2nnc(-c3ccc(F)cc3)n2n1)N1CCCc2ccccc21	none
NC(=S)N=Nc1c(O)[nH]c2cc(F)c(F)cc12	Rab2 wt GTP 78
COc1ccc(C(C)=O)cc1COC(=O)c1cccnc1SC	none
Cc1ccc(COc2ccsc2C(=O)O)cc1	Cdc42 wt GTP 120[activator]
Cc1cc2ccccn2c1C(=O)c1cc([N+](=O)[O-])cc([N+](=O)[O-])c1	Rab2 wt GTP 42.0, Rac1 act GTP bind 37.0, Cdc42 wt GTP 42.0, Rab7 wt GTP bind 24.0, Rac1 wt GTP bind 32.0, HRas wt GTP bind 45.0
COc1cc(CCC(=O)Nc2ccc(Br)c(C(F)(F)F)c2)cc(OC)c1OC	none
COc1cc(/C=N/NC(=O)C(Cc2c[nH]c3ccccc23)NC(=O)OCC(C)C)cc([N+](=O)[O-])c1O (stereo unspecified)	none
CCOC(=O)N1CCC(NC(=O)C2CCN(S(=O)(=O)c3ccc4c(c3)oc(=O)n4C)CC2)CC1	none
COc1ccc(CC(=O)Nc2ccc(S(=O)(=O)NC(C)C)cc2)cc1	Rab2 wt GTP 29.0, Rac1 act GTP bind 29.0, Cdc42 wt GTP 30.0, Rab7 wt GTP bind 22.0, Rac1 wt GTP bind 27.0, HRas wt GTP bind 33.0
OC(COc1ccc2ccccc2c1)Cn1ccnc1 (stereo unspecified)	none
O=C(O)c1ccccc1C(=O)OCc1ccccc1	Rab2 wt GTP 134[activator], Rac1 act GTP bind inconclusive, Rab7 wt GTP bind inconclusive, Rac1 wt GTP bind 160[activator], HRas wt GTP bind 136[activator]
Cc1cc(NCc2ccccn2)n2c(nc3ccccc32)c1C#N	Rab2 wt GTP 70, Cdc42 wt GTP 72, Rab7 wt GTP bind 78, Rac1 wt GTP bind 66, HRas wt GTP bind 75
O=C(CSc1ccc2nnc(-c3ccncc3)n2n1)Nc1nccs1	Cdc42 wt GTP 79, Rac1 wt GTP bind 71
COc1cccc(/C=C/C(=O)Nc2ccccc2N2CCOCC2)c1	Rab2 wt GTP 51.0, Rac1 act GTP bind 50.0, Cdc42 wt GTP 54.0, Rab7 wt GTP bind 23.0, Rac1 wt GTP bind 48.0, HRas wt GTP bind 53.0
